Results on eight compounds are retold here after PubChem BioAssay (NCATS).

Results filed as inconclusive are left out. Active and inactive are the calls of the source. Calls follow the shape of the dose curve; as a rule, active = well fitted curve in the direction sought with a large enough effect; inconclusive = small, poorly fitted or top-dose-only effect, or another doubt; inactive = no such curve, though single readings can be large; an effect the other way counts as inactive or inconclusive.

Test [1] concerns the target Cytochrome P450 3A4 (Homo sapiens) (UniProt P08684). The test is described as follows: qHTS Assay for Activators of Cytochrome P450 3A4 (AID 885). Also: nearly all actives have a fitted effect of over 65% in size. The method in brief:
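Luminescent readout of luciferin formed from 25 uM Luciferin-PPXE (KM level) by 20 nM CYP3A4 in 200 mM KPO4, with 60 min NADPH-driven reaction at room temperature after 10 min compound exposure. Ketoconazole (57 uM) defined 100% inhibition.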
(In qHTS, concentration-response curves come from the screen itself.)

A short description of test [2]: U-118MG Cancer Cell Toxicity qHTS against the NCATS CANVASS Library (AID 1347351). Also: potency is read from the fitted curve at half-maximal effect. The essentials: (§1)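 1000 cells/well seeded and rested 4 h at 37 °C before pin transfer of compounds in an 11-pnt series. Exposure 72 h at 37 °C/5% CO2; viability by CellTiter-Glo luminescence after 15 min at room temperature.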
The nature of test [3]: A2780 Cisplatin Sensitive Ovarian Cancer Cell Toxicity qHTS against the NCATS CANVASS Library (AID 1347353). Also: nearly all actives have a fitted effect of over 60% in size. Also: potency is read from the fitted curve at half-maximal effect. The method in brief:
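Quantitative HTS format: eleven compound concentrations applied to pre-seeded cells, 72 h incubation at 37 °C, then ATP detection by luminescence.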

The nature of test [4]: HPAF-II 24hr Apoptosis Induction qHTS against the NCATS CANVASS Library (AID 1347356). The method in brief:
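Using an 11-point qHTS format, HPAF-II cells in DMEM/10% FBS received compounds for 24 h; doxorubicin titration as control. Caspase-3/7 activity quantified by DEVD-luciferase luminescence.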

Test [5] is described as follows: HEK293 18hr Apoptosis Induction qHTS against the NCATS CANVASS Library (AID 1347357). The essentials:
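Luminescent caspase-3/7 signal is measured in HEK293 cells exposed for 18 hours to an 11-point concentration series; doxorubicin serves as the plate control.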

Test [6] in a line: HPAF-II 12hr Apoptosis Induction qHTS against the NCATS CANVASS Library (AID 1347358). The essentials: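 Twelve-hour compound exposure of HPAF-II cells in DMEM with 10% FBS, then luminescent Caspase-Glo 3/7 detection after 15 min at room temperature; doxorubicin control.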
Test [7] in a line: HPAF-II 18hr Apoptosis Induction qHTS against the NCATS CANVASS Library (AID 1347360). The method in brief: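 Apoptosis was scored as caspase-3/7 activity in HPAF-II pancreatic cancer cells treated 18 hours with an 11-point concentration series.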
Test [8] in a line: KB-8-5-11 Cancer Cell Toxicity qHTS against the NCATS CANVASS Library (AID 1347364). Also: nearly all actives have a fitted effect of over 75% in size. Also: potency is read from the fitted curve at half-maximal effect. The essentials:
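Luminescent ATP signal (CellTiter-Glo, 10 min at room temperature) measured cell survival of KB-8-5-11 after 72 hr compound treatment. For confirmation, the cells were also grown with 1uM tariquidar.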

Test [9] is described as follows: qHTS for ATAD5 Agonist screened against the NCATS CANVASS Library (AID 1347367).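 Also: luciferase reporter driven by ATAD5 which rises upon DNA damage.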 Also: potency is read from the fitted curve at half-maximal effect. The method in brief:
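Step one plated reporter cells and let them acclimate 5hr. Step two pinned compounds with MMS as positive and 0.46% DMSO as negative control. After 16hr incubation, fluorescence viability then luminescence were read.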

Test [10] in a line: MCF7 Cancer Cell Toxicity qHTS against the NCATS CANVASS Library (AID 1347369). The method in brief: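 Cytotoxicity is measured by ATP content: MCF7 cells at 500 per well receive an 11-point compound series and, after 72 hr at 37C, are lysed with CellTiterGlo for luminescence.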
Test [11] in a line: qHTS for ATAD5 Antagonist screened against the NCATS CANVASS Library (AID 1347370).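 Also: HEK293T cells carrying an ATAD5 luciferase reporter co-treated with 10 µM 5-fluorouridine; series mostly up to about 46 µM; nearly all actives have a fitted effect of over 65% in size.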 The method in brief: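 HEK293T-ATAD5 luc reporter, 2000 cells/well; 5hr attach; cpd + 10 uM 5-FUrd; 16hr 37C, 5% CO2. Readouts: CellTiter-Fluor fluorescence (1hr), then Amplite luciferase luminescence (30min RT).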
Test [12] in a line: J3T Cancer Cell Toxicity qHTS against the NCATS CANVASS Library (AID 1347371). Also: potency is read from the fitted curve at half-maximal effect. The method in brief: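 ATP-based cytotoxicity in canine J3T cells: 72 hr exposure at 37C, 11-point titration, CellTiterGlo luminescent detection.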
Test [13] concerns the target Nuclear receptor subfamily 1 group I member 3 (Homo sapiens) (UniProt Q14994). The test is described as follows: qHTS for Constitutive Androstane Receptor (CAR) Antagonist screened against the NCATS CANVASS Library (AID 1347372). Also: potency is read from the fitted curve at half-maximal effect. The essentials: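 Antagonist mode: compound added alongside 50 nM CITCO to HepG2-hCAR-CYP2B6 reporter cells, 24hr at 37C. Viability by CellTiter-Fluor fluorescence, then CAR-driven luciferase by ONE-Glo luminescence.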

Test [14] in a line: Cytotoxicity qHTS for assessment of Hepg2 cells membrane integrity screened against the NCATS CANVASS Library (AID 1347387). The essentials: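 Membrane damage in HepG2 monolayers was estimated from released LDH, measured with CytoTox-ONE (ex 560/em 590 nm), after 5 hr treatment across 0.59 nM - 46 uM final.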
Test [15] in a line: Secretion counterscreen for inhibitors of the SERCaMP assay screened against the NCATS CANVASS Library (AID 1347390).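 Also: light from luciferase secreted into medium read as a measure of general secretion; series mostly up to about 77 µM.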 The method in brief:
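Counterscreen identifying compounds that disrupt secretion, using SH-SY5Y cells with a constitutively secreted Gaussia luciferase reporter. A 20 h compound exposure (top 77 uM) precedes luminescent detection with coelenterazine.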

Test [16] can be described thus: qHTS for activators of dead-cell proteases activity screened against the NCATS CANVASS Library (AID 1347392).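 Also: luminescence from protease leaking out of membrane-damaged cells cleaving impermeant substrate; rising signal means more cytotoxicity.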 The method in brief: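 Luminescent dead-cell protease readout (AAF-aminoluciferin, 15 min, room temperature) after 5 h compound treatment of HepG2 cells (2000/well, pre-attached 18 h). Eleven concentrations.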
Test [17] can be described thus: Vero-766 cells viability qHTS against the NCATS CANVASS Library: Counterscreen for Zika virus inhibition assay (AID 1347394). Also: nearly all actives have a fitted effect of over 60% in size. Also: potency is read from the fitted curve at half-maximal effect. The method in brief: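 This cytotoxicity counterscreen uses African green monkey Vero 766 cells in the absence of Zika virus. Compounds are incubated with cells for 72 h, and ATP-based luminescence reports viability.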
A short description of test [18]: Viability qHTS for inhibitors of the SERCaMP assay screened against the NCATS CANVASS Library (AID 1347400). Also: nearly all actives have a fitted effect of over 70% in size. Also: potency is read from the fitted curve at half-maximal effect. The essentials: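 Measures loss of viability in SERCaMP reporter SH-SY5Y cells treated for 48 h with compounds; luminescent ATP detection by CellTiter-Glo.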
Test [19] can be described thus: Redox Reaction Profiling qHTS: Assay Interference Panel against the NCATS CANVASS Library (AID 1347401). The essentials:
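Redox-cycling liability assessed as DTT-driven conversion of resazurin (5 uM, with 200 uM DTT, HEPES pH 7.3) to fluorescent resorufin. Fluorescence at 525/598 nm measured initially and after 15 min dark incubation.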

Test [20] can be described thus: SW1088 Cancer Cell Toxicity qHTS against the NCATS CANVASS Library (AID 1347350). Also: nearly all actives have a fitted effect of over 75% in size. Also: potency is read from the fitted curve at half-maximal effect. The method in brief: as §1

Sequence of Nuclear receptor subfamily 1 group I member 3 (Homo sapiens) (Q14994 whole entry, looked up): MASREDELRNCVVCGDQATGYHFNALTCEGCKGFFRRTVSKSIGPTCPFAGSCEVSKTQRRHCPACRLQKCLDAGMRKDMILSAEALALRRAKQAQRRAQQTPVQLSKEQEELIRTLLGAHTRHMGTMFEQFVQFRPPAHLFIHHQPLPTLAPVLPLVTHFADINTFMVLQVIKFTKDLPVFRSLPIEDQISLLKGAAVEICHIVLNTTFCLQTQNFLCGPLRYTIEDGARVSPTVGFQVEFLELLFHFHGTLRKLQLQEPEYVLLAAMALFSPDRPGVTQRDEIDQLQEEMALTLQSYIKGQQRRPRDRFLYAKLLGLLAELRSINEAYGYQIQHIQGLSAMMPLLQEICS
Sequence of Cytochrome P450 3A4 (Homo sapiens) (P08684 whole entry, looked up): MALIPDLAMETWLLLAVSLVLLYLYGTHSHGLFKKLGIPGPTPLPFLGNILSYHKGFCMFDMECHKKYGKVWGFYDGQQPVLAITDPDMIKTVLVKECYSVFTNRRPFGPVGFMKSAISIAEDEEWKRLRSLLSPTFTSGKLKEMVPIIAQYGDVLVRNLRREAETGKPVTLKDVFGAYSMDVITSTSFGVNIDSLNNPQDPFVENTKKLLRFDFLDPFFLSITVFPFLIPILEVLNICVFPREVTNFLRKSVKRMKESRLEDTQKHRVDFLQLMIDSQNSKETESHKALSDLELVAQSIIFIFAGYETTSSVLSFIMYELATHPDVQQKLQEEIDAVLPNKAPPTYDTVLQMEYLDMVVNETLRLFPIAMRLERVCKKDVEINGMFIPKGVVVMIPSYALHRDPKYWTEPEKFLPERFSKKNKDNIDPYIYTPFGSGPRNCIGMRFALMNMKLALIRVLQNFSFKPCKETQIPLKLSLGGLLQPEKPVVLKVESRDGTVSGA

Turning to `CC(C)(C)NC[C@@H](O)COc1cccc2[nH]c(C#N)cc12`, the Potency entry in [1] was “inactive”.

Turning to `CC[C@@H]1CN2CC[C@@]3(O)C(=Nc4cccc(OC)c43)[C@@H]2C[C@@H]1/C(=C\OC)C(=O)OC`, the Potency result in test [2], in test [3], in test [5], in [8], in [9] and in test [10] was “inactive” throughout. Moreover, the Potency result in test [11], in test [12], in test [13], in test [15], in [16] and in [17] was “inactive” in each case. The Potency result in [18] and in test [19] was “inactive” in each case. Also, the compound was classed as inactive in test [4], in [6], in test [7] and in test [14].

For the compound `CC1=CC(=O)C2=C(C)C[C@H](O)[C@@H]3[C@H](OC(=O)[C@@H]3C)[C@@H]12`, the Potency result in test [20], in test [2], in test [5], in test [8], in test [9] and in test [10] was “inactive” each time. For the same compound, the Potency result in [11], in test [12], in test [13], in test [15], in test [16] and in test [17] was “inactive” in each case. In addition, the Potency entry in test [18] and in test [19] was “inactive” each time. Also, the result in test [4], in test [6], in test [7] and in test [14] was inactive.

Regarding `C[C@]12CC(O)C3[C@@H](CCC4C[C@@H](O)CC[C@@]43CO)[C@@]1(O)CCC2C1=CC(=O)OC1` (some centres not stated), the Potency result in test [20], in test [2], in [3], in test [5], in [8] and in [9] was “inactive” each time. The Potency result in test [10], in test [11], in [12], in [13], in test [15] and in test [16] was “inactive” in each case. In addition, the Potency entry in test [17], in [18] and in test [19] was “inactive” each time. Moreover, the call in [4], in test [6], in test [7] and in test [14] was inactive.

With `CCN1C[C@]2(C)CC[C@H](O)[C@]34C1C(C[C@H]23)[C@@]12CC[C@H](CC14)[C@](O)(COC(=O)c1ccc(OC)c(OC)c1)[C@H]2O` (some centres not stated), the Potency entry in test [20], in test [2], in test [5], in test [8], in test [9] and in [10] was “inactive” throughout. Moreover, the Potency result in test [11], in test [12], in [13], in test [15], in [16] and in test [17] was “inactive” throughout. In addition, the Potency entry in [18] and in test [19] was “inactive” throughout. For the same compound, the call in test [4], in test [6], in [7] and in [14] was inactive.

Consider `C[C@@H](Cc1ccc(OCC(=O)O)cc1)NC[C@H](O)c1cccc(Cl)c1`, for which the Potency entry in [1] was “inactive”.

On to `CC[N@@+]1([O-])C[C@]2(C)CC[C@@H](O)[C@@]34C5C[C@H]6CC[C@@]5(C(C[C@H]23)C41)[C@H](O)[C@@]6(O)CO` (some centres not stated), for which the Potency result in [20], in test [2], in [3], in test [8], in [9] and in test [10] was “inactive” in each case. Besides, the Potency result in test [11], in test [12], in test [13], in [15], in test [16] and in test [17] was “inactive” in each case. In addition, the Potency entry in [18] and in [19] was “inactive” throughout. Also, the compound was called inactive in [4], in test [6], in [7] and in test [14].

For `CCC(=O)CCCCC[C@@H]1NC(=O)[C@H]2CCCCN2C(=O)[C@H]([C@@H](C)CC)NC(=O)[C@H](Cc2cn(OC)c3ccccc23)NC1=O`, the Potency in test [20] is 2.66 µM (active); in [2], 0.53 µM (active); in [3], 1.05 µM (active); in test [8], 13.2 µM (active); in test [9], 1.86 µM (active); in test [12], 5.9 µM (active). The results for the Potency in test [13], in [17] and in test [18] were 2.34 µM (active), 1.86 µM (active) and 3.81 µM (active), respectively. Besides, the compound was called inactive in test [4], in [6], in [7] and in test [14]. Besides, the Potency result in [5], in test [10], in test [11], in [15], in test [16] and in test [19] was “inactive” in each case.
